Shown are actives, neighbours in structure and some others; about 4% of the full set was active somewhere.
TWEAK-Fn14 inh: inhibitors of TWEAK-Fn14 signaling, primary screen, luciferase reporter cells, uHTS; actives 2% (n = 360,000); inhibition, % at 10 µM; TWEAK-stimulated Fn14 reporter cells, luciferase luminescence, 8 h; in the data active means inhibition above about 50%
CF NFkB block: inhibitors of PAF-induced NF-kB signaling, primary screen, cell-based, GFP fluorescence, uHTS. KKLEB NF-kB-GFP reporter, GFP fluorescence overnight. inhibition, % at 5 µM. actives 0.86% (n = 360,000);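 active means at least 50% inhibition at 5 µM, scaled per plate between neutral and stimulator controls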;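 further: PAF is a Pseudomonas aeruginosa culture filtrate used as stimulus; plate controls were PAF-stimulated DMSO wells for no effect and unstimulated DMSO wells for full effect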
Peg3 promoter: Peg3 promoter-driven luciferase inhibitors, primary screen, cell-based, HeLa, luciferase luminescence; HeLa PEG-Prom luciferase reporter, overnight; inhibition, % at 20 µM; actives 1.7% (n = 360,000);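 active means inhibition of at least 50% at 20 µM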
TROY signal inh: inhibitors of TROY-driven NF-kB signaling, primary screen, Q293 LMP1-TROYcd cells, NF-kB luciferase, uHTS; actives 0.98% (n = 360,000); Q293 LMP1-TROYcd NF-kB luciferase reporter, 4 h; inhibition, % at 10 µM;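 active means compounds whose plate-normalised and pattern-corrected inhibition of the luciferase reporter signal at the single screening dose is 50% or more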
HIF-2a inh: HIF-2a reporter inhibitors, primary screen, luminescence, 786-0 RCC cells. actives 0.72% (n = 360,000). inhibition, % at 18.8 µM. 786-0 RCC cells HIF-2a reporter, luciferase luminescence, overnight;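 active means inhibition of the luminescence signal of 40% or more relative to plate controls, in a single-dose primary screen at 18.75 µM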
KKLEB tox: cytotoxicity in KKLEB CF airway cells, primary screen, cytotoxicity control for CF NF-kB inhibitor project, cell-based, uHTS, fluorescence assay plates; KKLEB CF airway cells viability, ATPlite luminescence, overnight; hits give low values; cells stimulated with P. aeruginosa culture filtrate; activity change (cytotoxicity), % at 5 µM; actives 0.36% (n = 360,000); AID 602141, 2011;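 active means corrected activity change at or below -50% at 5 µM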
* hit, by the source's call; · = no result given.

SMILES | TWEAK-Fn14 inh | CF NFkB block | Peg3 promoter | TROY signal inh | HIF-2a inh | KKLEB tox
CC1CCN(c2ccc3nnc(CCC(=O)Nc4cccc(F)c4)n3n2)CC1 | -3 | 4 | -6 | -5 | -8 | 2
CC(C)N1CCc2c(sc(NC(=O)c3ccc(S(=O)(=O)N(C)CC4CCCO4)cc3)c2C(N)=O)C1 (centres undefined) | -7 | 2 | 12 | 13 | 17 | -10
COC(=O)c1ccc(-c2nc3ccccc3[nH]2)cc1 | 56* | -12 | -118 | -4 | -111 | 2
CCCS(=O)(=O)NC(=O)C1(C)CCN(C(=O)c2ccc(C(F)(F)F)nc2C)C1 (centres undefined) | 2 | 3 | 2 | -6 | 10 | -2
CCOCCc1nn2c(=O)cc(CSCC(=O)Nc3cc(C)cc(C)c3)nc2s1 | 12 | -5 | 9 | 14 | 2 | 28
CCOc1ccc(C(=O)Nc2sc3c(c2C(=O)OC)CC(C)(C)NC3(C)C)cc1 | -41 | 30 | 79* | 6 | 2 | -40
CCOC(=O)c1sc(Nc2nc3c(OC)cccc3s2)cc1C | 44 | -13 | 77* | -18 | -223 | -5
CCNC(=O)c1cccc(NC(=O)c2cc(C3CC3)nc3c2cnn3C(C)C)c1 | 7 | 2 | 42 | -6 | 3 | -1
O=c1c2ccccc2oc2c1ccc1ccccc12 | -43 | -61 | -294 | -97 | -195 | 13
O=C(NC1CCN(S(=O)(=O)c2ccccc2C(F)(F)F)CC1)c1ccco1 | 56* | 1 | 9 | 0 | 10 | 2
CC(=O)NCCc1ccc(C(=O)COC(=O)c2cccs2)cc1 | 61* | 3 | -178 | 48 | -18 | -12
COc1cc(OC)cc(-n2nnnc2SCC(=O)N2CCCC2)c1 | 3 | -11 | 21 | 12 | -10 | 1
CCCCCCCCN1C(=O)[C@H](CC(=O)NCC2CCCCC2)C[C@@]2(C(=O)OCC)CCCC=C12 | -2 | · | · | 51* | -7 | ·
COc1cccc(NC(=S)N(CCCN2CCCC2)Cc2cccn2Cc2ccc(Cl)cc2)c1 | -19 | 16 | 0 | 0 | -21 | -3
Cc1cccc(/C=C\c2nc3ccccc3c(=O)[nH]2)c1 | 29 | 20 | -149 | -19 | -162 | -25
CCCCN(C)c1c(C)nc2ccc(C(=O)N(C)CCN(C)C)cn12 | -11 | -23 | -1 | -4 | 4 | 4
Cc1ccc(SCC(=O)Nc2ccc(N3CCN(c4ccccc4)CC3)c(F)c2)cc1 | -4 | 8 | 7 | 7 | 5 | -3
CC[C@H](C)[C@@H](CNC)NC[C@@H](Cc1ccc(O)cc1)NCC(C)(C)C | -5 | -35 | -11 | -15 | 3 | -2
O=C(CSc1nnnn1-c1ccccc1Cl)Nc1ccc2c(c1)OCCO2 | 76* | 5 | 2 | 54* | -30 | -11
N#CC(=C1C=CC(=NO)C(Cl)=C1)c1ccc(Cl)cc1 | 64* | 53* | 15 | 27 | -27 | -2
Cc1ccc(/C=C2/Sc3ccc(C(=O)NCCN4CCOCC4)cc3NC2=O)cc1 | 0 | -7 | 5 | -8 | -21 | -2
Fc1ccc(NC(=S)NNc2ncc(C(F)(F)F)cc2Cl)c(F)c1 | 29 | 40 | 38 | 61* | 34 | -8
COC(=O)c1cc(OC)c(OC)cc1N=CC1=C(O)CC(C)(C)CC1=O | 56* | 2 | -9 | -9 | 0 | 6
COc1ccc(CC(N)c2csc(Nc3ccc(C(=O)c4ccccc4)cc3)n2)cc1 (centres undefined) | -9 | 28 | 66* | 28 | -41 | -24
CC(NCC(O)COC1CCC(C(C)(C)C)CC1)c1ccccc1 (centres undefined) | 15 | 6 | 64* | 2 | 10 | -8
SMILES | TWEAK-Fn14 inh | CF NFkB block | Peg3 promoter | TROY signal inh | HIF-2a inh | KKLEB tox
CCOC(=O)CNC(=O)CSc1ncnc2c1cnn2-c1ccc(C)cc1 | 14 | -1 | 29 | -23 | 22 | 0
COc1ccc2nc(NC(=O)Nc3ccccc3)sc2c1 | 37 | 7 | -245 | -12 | -183 | -14
COc1ccc(S(=O)(=O)Nc2ccc3c(c2)OCCO3)cc1OC | 55* | 14 | 0 | 21 | -5 | -2
Cc1ccc(C(NC(=O)C2CCCCC2)c2c(O)ccc3ccccc23)cc1 (centres undefined) | 49 | 50 | 54* | 17 | 3 | -22
CC/C(=N/Nc1cccc(C)c1)c1cnnc(SC)n1 | -52 | 55* | 37 | -33 | 9 | -52*
Cc1ccc(C(=O)NCCn2cc(SCC(=O)Nc3cc(C)on3)c3ccccc32)cc1 | 84* | 18 | -2 | 73* | -12 | 8
Cc1c(/C(O)=C2\C(=O)C(=O)N(CCN(C)C)C2c2cccnc2)cnn1-c1ccccc1 (centres undefined) | 14 | 6 | 1 | 29 | -12 | 3
Cc1ccc(S(=O)(=O)N2[C@@H](c3ccc(C(C)(C)C)cc3)C(C(=O)O)=CC[C@H]2c2cccc(Cl)c2)cc1 | 50* | 20 | 10 | 81* | -7 | 12
COc1ccc(C2CCc3cc4c(cc3C2=NOC(C)=O)OCO4)cc1OC (centres undefined) | 7 | 0 | 0 | 17 | -24 | -1
COc1ccc(/C=C2\SC(=S)N(CCC(=O)N3CCCCC3)C2=O)cc1 | 50* | 12 | 50* | 14 | 76* | 0
COc1ccccc1NC(=O)N1CCN(c2ccccn2)CC1 | 2 | -6 | 4 | -16 | -9 | 6
Cc1cc(C)n(-c2ccc(C(=O)Nc3ccc(S(=O)(=O)NCc4ccco4)cc3)cc2)n1 | 59* | -7 | 21 | 38 | 9 | 8
CCOC(=O)N=S(N)(=O)c1ccccc1 (centres undefined) | 9 | 8 | 7 | 8 | -5 | -7
CC(=O)N1CC=CC1(CC(C)C)C(=O)NCCN1CCOCC1 (centres undefined) | 83* | -15 | -86 | -49 | -114 | 10
Cc1ccc(NS(=O)(=O)c2ccc3c(c2)C(=O)c2ccccc2C3=O)c(C)c1 | -4 | 24 | 21 | -9 | 19 | -1
Cc1cc(C)c(NN=c2c(=O)c3ccccc3c2=O)c(C)c1 | 6 | 0 | -314 | -56 | -284 | 0
CC1CCc2nc(N)c(C#N)c(-c3cccnc3)c2C1 (centres undefined) | 83* | 69* | 31 | 54* | 13 | -5
COc1cccc(/C=N/NC(=O)C(=O)N/N=C/c2cccc(OC)c2O)c1O | -16 | 12 | 17 | 9 | 6 | -11
